# The whole screen tested about 48,000 compounds, of which about 13,000 (27%) showed an effect of 50% or more. Some of the results follow.
# Test system: Wolbachia pipientis
# Test: Anti-Wolbachia Cell-Based Screen
# Type: functional
# Design: scale not given: in the data most compounds retested in dose-response had high values
# Conditions: 5 µM
row,Structure (SMILES),Percent Effect
1,OCCN1CCCCC1c1cc[nH]n1 (stereo unspecified),167%
2,O=C(Cc1ccc(F)cc1Cl)N[C@@H]1CCNC[C@H]1O,6.286%
3,CC(C)Nc1nc2c(c(NC3CC3)n1)CN(C(=O)c1ccsc1)CC2,4.633%
4,CC(C)(C)c1n[nH]cc1CNCC1CCN(CC(F)(F)F)C1.Cl (stereo unspecified),-2.373%
5,O=C(O)c1cccnc1N1CCN(Cc2ccc(F)cc2)C(CCO)C1 (stereo unspecified),-1.62%
6,CSCC(=O)N(C)Cc1cnn(-c2ccc(F)cc2)c1,-3.16%
7,O=C(O)C(F)(F)F.O=C(O)C(F)(F)F.c1cnn(CCCO[C@@H]2CN(C3CCOCC3)[C@@H]3CCCO[C@@H]32)c1,99.23%
8,CN(C(=O)Cc1c[nH]c2ccccc12)C1CCN(c2ccccn2)CC1,-5.005%
9,Cc1ccc(CNC(=O)NC2CCCN(c3ncccn3)C2)cn1 (stereo unspecified),-0.9532%
10,CCCc1nn(Cc2csc(C(C)C)n2)c(=O)o1,-6.237%
11,Cc1nc(CN2CCCC(c3cc(C(N)=O)[nH]n3)C2)oc1C (stereo unspecified),110.2%
12,CCOCCN1CCN(CC(=O)NC2(C#N)CCCC2)CC1C (stereo unspecified),0.8038%
13,CC(C)N1CCC(C(=O)N2CCC(c3ccc(F)cc3)C2)CC1 (stereo unspecified),11.91%
14,Cc1nc(-c2ccncc2)nc(N(C)CCc2ccncc2)c1C,0.9394%
15,O=C(C(C1CC1)C1CC1)N1CCC(n2ccnn2)CC1,-3.228%
16,Cc1csc(N2CCN(C(=O)CCn3cncn3)CC2)n1,2.857%
17,COCCN1C(=O)[C@H]2CC[C@@H]1CN(C(=O)Cc1ccc(O)c(Cl)c1)C2,12.68%
18,Cc1oncc1C(=O)N1CCC2(CCN(Cc3ccccn3)C2=O)C1 (stereo unspecified),-15.28%
19,CC(=O)N1CCCn2nc(CNS(=O)(=O)c3cc(C)cs3)cc2C1,-1.939%
20,CN1C[C@@H](n2cnc(-c3ccccc3)c2-c2nccn2C)C[C@H]1C(=O)O,-7.865%
21,COc1ccc(-c2nc(CCNc3nnc(C)c(C)c3C#N)co2)cc1,14.52%
22,CC(C)OCCCNC(=O)Nc1cccc2ncccc12,-8.776%

row,Structure (SMILES),Percent Effect
1,Cc1cc(C2CCCN2Cc2ccn(C)c(=O)c2)no1 (stereo unspecified),-4.327%
2,COc1ccsc1C(=O)NCCNc1ccccc1,-8.97%
3,O=C(c1cc[nH]n1)N1CCN(C(c2ccccc2)C(F)(F)F)CC1 (stereo unspecified),48.39%
4,CNc1cc(CCNC(=O)CC(C)C)nc(-c2ccccn2)n1,101.5%
5,Cc1nccn1-c1cc(CNC(=O)COCC2CC2)ccn1,-10.58%
6,CC(C)c1nc2c(n1C)CCN(CCS(=O)(=O)c1ccccc1)C2,16.54%
7,O=C1CC(c2ccc(C(=O)O)cc2)c2ncn(-c3ccccc3Cl)c2N1 (stereo unspecified),2.095%
8,O=C(c1ccno1)N1CCN2C(=O)N(Cc3ccc(F)cc3)C[C@H]2C1,-2.469%
9,Cc1cc(=O)n(CC(=O)NC(C)C)c(Nc2ccc(F)c(C)c2)n1,119.3%
10,CCC1(c2ccc(NS(=O)(=O)c3ccc(Cl)s3)cc2)CCC(=O)NC1=O (stereo unspecified),13.42%
11,O=C(c1cnc[nH]1)N1CCC(Oc2cccnc2)CC1,-5.216%
12,Cc1ccc(CNCc2nnc3n2CCCC3C(F)(F)F)o1 (stereo unspecified),18.11%
13,CCOCc1nc(CSc2ccncc2)n(C)n1,-5.223%
14,NC(=O)c1ccc(-n2ccnc2C2CC2)cc1N1CCCC1,30.18%
15,N#Cc1cccc(C(=O)N2CCn3c(Cn4cncn4)cnc3C2)c1,83.01%
16,Cc1nnc2n1CCN(Cc1csc(-c3ncccn3)n1)C2,110.5%
17,COc1cccc(C(=O)NCc2ccccc2S(=O)(=O)N(C)CCO)c1,1.796%
18,CNC(=O)Cc1ccc(NC(=O)NCc2ncc(C)s2)cc1,-0.2896%
19,Cn1ccc2c(C(=O)N3CCN(C(=O)C4CCCC4)CC3)cccc21,117.3%
20,CC(C)n1c2ccccc2c2c1cc(C(=O)NC1CC1)n2C(=O)N(C)C,111.7%
21,Cc1nc(C)n(CC2CCCCN2CC(=O)Nc2ccncc2)n1 (stereo unspecified),-2.552%
22,CCn1nc(C)c2nc(C(C)C)nc(NCCOC)c21,-9.329%

row,Structure (SMILES),Percent Effect
1,CCn1cnnc1CNC(=O)NCC(C(C)C)N1CCOCC1 (stereo unspecified),-2.117%
2,COCC1CN(S(=O)(=O)N(C)C)Cc2cnn(CC3CCCC3)c21.O=C(O)C(F)(F)F (stereo unspecified),-5.811%
3,Cc1nc(C)n(CC2CCCN2CC(=O)NCCc2ccccc2)n1 (stereo unspecified),5.202%
4,CN(C)c1nccc(CNC(=O)NCc2ccco2)n1,-7.993%
5,Cc1ccc(CNC(=O)Nc2nnc(C)s2)cn1,3.385%
6,CN(Cc1ccco1)Cc1ccccc1CNC(=O)c1ccncc1,21.51%
7,Cn1c(=O)oc2cc(Nc3ncc(C#N)cc3Cl)ccc21,-1.67%
8,COc1ccc(C)cc1C(C)NC(=O)Cn1ccc(=O)n(C)c1=O (stereo unspecified),121.4%
9,O=C(C1CCCC1)N1CCCC2(CCN(c3cnccn3)CC2)C1.O=C(O)C(F)(F)F,-29.32%
10,CCc1cc(N2CCN(C(C)=O)CC2)n2nc(C)c(C)c2n1,-3.628%
11,Cc1ccc(N2CCCc3sc(C(=O)NCc4cccnc4)nc32)nn1,10.28%
12,Cc1cnn(C2CCCN(C(=O)Cc3c(C)nn(C)c3C)C2)c1 (stereo unspecified),112.6%
13,Cc1nn(CC(=O)n2cccn2)c(C)c1I,112.6%
14,CCNC(=O)c1ccnc(N2CCCC(COc3ccccc3C)C2)c1 (stereo unspecified),3.224%
15,CN(C)c1nccc(C2CCCCN2Cc2cnn3cccnc23)n1 (stereo unspecified),74.52%
16,Cc1nccn1CCCN1CCCC(c2ccccc2)C1 (stereo unspecified),96.96%
17,CC(C)C1CN(S(=O)(=O)Cc2cccc(C#N)c2)CCS1 (stereo unspecified),-6.809%
18,CC(C)OC(=O)CN1N=C(C(=O)N2CCCC2)S(=O)(=O)c2ccccc21,15.65%
19,CN(Cc1n[nH]c2c1CCC2)C(=O)c1cc(-c2cccn2C)n[nH]1,101.4%
20,Cc1ccc(-n2ncc(C(=O)NC3CCCCC3)c2N)cc1,3.957%
21,COCCN1CCCC(c2ccnc3c(C(N)=O)cnn23)C1 (stereo unspecified),97.31%
22,O=C(NS(=O)(=O)c1cnn(-c2ccccc2F)c1)c1ccco1,-14.51%

row,Structure (SMILES),Percent Effect
1,Cc1noc(CCCNC(=O)C2CSCN2C(=O)C(C)(C)C)n1 (stereo unspecified),-2.864%
2,CC(=O)N1CCO[C@@H]2CN(C(=O)c3ccc4ncccc4c3)CC[C@@H]2C1.O=C(O)C(F)(F)F,-0.4432%
3,CCc1cnc(CN(C)C(=O)NC2CCN(CC3CC3)C2)s1 (stereo unspecified),-7.872%
4,CC(C)CN1CCC(c2nc3c([nH]2)CC(C)(C)CNC3=O)C1 (stereo unspecified),-15.84%
5,Cc1c[nH]nc1C1CCCCN1C(=O)CNS(C)(=O)=O (stereo unspecified),91.22%
6,CC(C)NC(=O)N1CCN(CC2CC2)CC2(CC(=O)N(C)C2)C1.O=C(O)C(F)(F)F (stereo unspecified),10.52%
7,Cc1cccc(N2N=C(C(=O)NC(C)Cn3cccn3)CCC2=O)c1 (stereo unspecified),-20.26%
8,CS(=O)(=O)N[C@@H]1CN(Cc2ccccc2)C[C@@H]2CCCO[C@@H]21,-3.887%
9,CC(C)c1nnc2n1CCN(Cc1csc(-c3cnn(C)c3)n1)C2,-7.082%
10,CC(C(=O)NC1(C#N)CCCCC1)N1CCc2c(ncn2C)C1 (stereo unspecified),-1.256%
11,COCC1CN(S(=O)(=O)c2ccc(C)cc2)Cc2c1cnn2C.O=C(O)C(F)(F)F (stereo unspecified),14.09%
12,Cc1cccc(CN2CCC3(CCCN(C(=O)NC(C)C)C3)C2=O)n1.O=C(O)C(F)(F)F (stereo unspecified),-6.059%
13,CNC(=O)C(c1cccc(Cl)c1)C(C)C (stereo unspecified),-9.115%
14,N#Cc1cccc(CN2Cc3nccn3CC(COCC3CC3)C2)c1.O=C(O)C(F)(F)F (stereo unspecified),104.1%
15,O=C(c1ccsc1)N1CCc2c(CNc3ncccn3)n[nH]c2C1,-3.042%
16,CCN(Cc1ccc2c(c1)OCO2)C(=O)CCc1c(C)nc(C)[nH]c1=O,-8.876%
17,CCCOCCOC(=O)c1ccc2c(c1)[nH]c(=O)n2C,-3.927%
18,Cc1ccccc1C(CNC(=O)CSc1nnc(N)s1)N(C)C (stereo unspecified),-0.498%
19,CN1CCOC(C(=O)N2CCC3(CCCCC3)C2)C1 (stereo unspecified),13.97%
20,CNS(=O)(=O)CCn1cc(-c2ccc(OC)c(OC)c2)nn1,-29.27%
21,CCc1nnc2n1CCN(C(=O)c1ccc3c(c1)NC(=O)CO3)C2,-1.668%
22,Cl.O=C(C1CCC1)N1C[C@@H](c2ccsc2)[C@@H]2CN(C3CCCCC3)CC[C@@H]21,144.1%

row,Structure (SMILES),Percent Effect
1,Cc1cnc2c(c1)N(C(=O)c1ccc(=O)n(C)c1)CCO2,10.48%
2,Cc1cccc(CN2CCC3(CCCN(C(=O)CN(C)C)C3)C2=O)n1 (stereo unspecified),1.32%
3,Cc1nn(C)c(Cl)c1C1CCCN1Cc1nc(-c2ccco2)no1 (stereo unspecified),77.16%
4,OC1(CNCCSc2ccccn2)CNCCOC1 (stereo unspecified),-26.11%
5,CC(C)n1cnc2c1C(C(=O)NCCC#N)N(Cc1ccccc1)CC2.O=C(O)C(F)(F)F (stereo unspecified),-22.73%
6,CN1CCN(CC2(O)CCCN(C(=O)Cc3cccc(O)c3)CC2)CC1 (stereo unspecified),188.6%
7,CC(C)c1nnc(CN2CCCC(c3cc(C(N)=O)[nH]n3)C2)o1 (stereo unspecified),107%
8,c1ccc(Oc2ccc(CNCC3CNc4ccnn4C3)cn2)cc1 (stereo unspecified),117.1%
9,CC1c2ncc(COCc3ccccn3)n2CCN1C1CCCC1.O=C(O)C(F)(F)F.O=C(O)C(F)(F)F (stereo unspecified),16.64%
10,CCN1CC2(CCOCC2)c2cc(NS(=O)(=O)CC)ccc21.O=C(O)C(F)(F)F,93.24%
11,CC(C)(C)C(=O)N1CCCN(c2ncnc3nc(N)ccc23)CC1,6.072%
12,CSC1(CNC(=O)N(C)Cc2ccc(C)s2)CCOCC1,-11.34%
13,CN(C)S(=O)(=O)N1CCN(C(=O)c2ccc3ccn(C)c3c2)CC1,5.412%
14,CCCS(=O)(=O)N1C[C@@H]2COC[C@@H](Cc3nc(C)no3)[C@@H]2C1,1.373%
15,CCN1C[C@@H](C(=O)O)[C@H](c2cccc(OC)c2)C1,8.176%
16,CCn1ccnc1CN(C)c1cc(N(C)C)ncn1,12.61%
17,Cn1cc(CN2CCC[C@]3(C(=O)O)CN(c4cnccn4)CC[C@@H]23)cn1,-2.616%
18,CC1(c2ncc(CN3CCN(c4ncccn4)CC3)cn2)CCCCO1 (stereo unspecified),136.6%

# Reference: ChEMBL document CHEMBL3988442, “University of Dundee, Small-Polar-MMV Screening Library” (2021)
